# Assay results taken from PubChem BioAssay.
# For some assays here: Results with a measured potency or affinity are listed apart. Activity calls are given as the source filed them. Unless noted, no rule for the calls is given here.
# What was measured:
# [1] = antimalarial activity against Dd2 strain (AID 2302;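 active = growth inhibition above 50% at the single 2 µM test dose, taken to imply half-maximal potency below 2 µM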;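 also: 0% = DMSO untreated growth and 100% = chloroquine plus artemisinin killed control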); conditions: P. falciparum Dd2 in RBCs, LDH growth readout, 72 h; at 2 µM; stronger effect = higher value
# [2] = HepG2 cytotoxicity, primary screen, cytotoxicity control for P. falciparum antimalarial project, cell-based, ATP luminescence (AID 2303;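 active = inhibition above 50%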;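 also: 0% = DMSO wells and 100% = digitonin-killed cells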); conditions: HepG2 viability, 24-48 h, at 10 µM, stronger effect = higher value
# [3] = target: L-lactate dehydrogenase (Plasmodium falciparum (isolate CDC / Honduras)) (UniProt Q27743); assay: PfLDH activity inhibition – cell lysate, 3D7 strain, counter-screen for P. falciparum growth inhibition project (AID 2304);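 also: 0% = vehicle and 100% = reference inhibitor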; conditions: P. falciparum 3D7 crude extract, LDH APAD/NBT absorbance; at 2 µM; stronger effect = higher value
# Chain of L-lactate dehydrogenase (Plasmodium falciparum (isolate CDC / Honduras)) (Q27743 whole entry, looked up): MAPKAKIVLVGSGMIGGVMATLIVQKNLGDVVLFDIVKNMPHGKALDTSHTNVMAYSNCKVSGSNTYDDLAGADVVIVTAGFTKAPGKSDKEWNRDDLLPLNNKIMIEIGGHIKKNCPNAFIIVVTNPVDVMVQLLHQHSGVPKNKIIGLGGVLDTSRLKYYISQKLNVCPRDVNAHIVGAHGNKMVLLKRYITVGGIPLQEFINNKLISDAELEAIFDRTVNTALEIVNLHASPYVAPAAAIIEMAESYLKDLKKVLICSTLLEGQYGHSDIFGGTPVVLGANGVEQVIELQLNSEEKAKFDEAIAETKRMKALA
# [4] = inhibition of 3D7 malaria parasite growth – strain 3D7 (AID 2306);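 also: 0% = DMSO wells and 100% = chloroquine plus artemisinin control wells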; conditions: P. falciparum 3D7 erythrocytic growth, LDH absorbance, 72 h; at 2 µM; stronger effect = higher value
# [5] = target: Calcium-dependent protein kinase 1 (Plasmodium falciparum (isolate 3D7)) (UniProt P62344); assay: PfCDPK1 kinase inhibitors, biochemical, TCAMS library (AID 1159585; cut-off not given, nearly all actives have IC50 up to about 0.98 µM;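 also: inhibitors leave more ATP so luminescence rises with inhibition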); conditions: recombinant PfCDPK1, Kinase-Glo ATP depletion luminescence
# Chain of Calcium-dependent protein kinase 1 (Plasmodium falciparum (isolate 3D7)) (P62344 whole entry, looked up): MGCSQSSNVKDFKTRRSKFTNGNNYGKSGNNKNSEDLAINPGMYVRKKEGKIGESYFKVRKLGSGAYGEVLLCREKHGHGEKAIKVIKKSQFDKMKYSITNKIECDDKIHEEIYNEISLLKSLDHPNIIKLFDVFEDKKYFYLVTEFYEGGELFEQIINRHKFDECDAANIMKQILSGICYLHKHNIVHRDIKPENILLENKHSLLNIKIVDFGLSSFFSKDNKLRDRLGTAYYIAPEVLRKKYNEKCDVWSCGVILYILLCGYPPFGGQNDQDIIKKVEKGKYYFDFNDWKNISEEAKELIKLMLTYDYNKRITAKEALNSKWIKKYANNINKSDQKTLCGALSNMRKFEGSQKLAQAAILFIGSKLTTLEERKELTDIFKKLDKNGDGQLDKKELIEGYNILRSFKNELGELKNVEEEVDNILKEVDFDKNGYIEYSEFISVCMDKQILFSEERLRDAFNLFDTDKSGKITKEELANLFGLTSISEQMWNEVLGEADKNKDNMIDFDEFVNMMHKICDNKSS
# [6] = target: Plasmodium falciparum protein kinase 6 (PK6, PF3D7_1337100) (UniProt Q8IDW1); assay: PfPK6 kinase inhibitors, biochemical, TCAMS library (AID 1159586); conditions: recombinant PfPK6, Kinase-Glo ATP depletion luminescence
# Chain of Plasmodium falciparum protein kinase 6 (PK6, PF3D7_1337100) (Q8IDW1 1-305): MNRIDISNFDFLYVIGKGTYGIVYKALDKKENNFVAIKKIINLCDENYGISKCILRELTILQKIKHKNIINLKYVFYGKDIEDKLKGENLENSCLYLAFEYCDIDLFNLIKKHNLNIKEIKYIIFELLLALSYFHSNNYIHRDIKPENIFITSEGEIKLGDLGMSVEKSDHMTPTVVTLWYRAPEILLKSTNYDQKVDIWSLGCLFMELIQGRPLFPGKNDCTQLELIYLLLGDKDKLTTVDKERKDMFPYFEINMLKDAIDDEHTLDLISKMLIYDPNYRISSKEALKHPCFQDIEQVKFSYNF
# [7] = target: Protein kinase 7 (PK7), Plasmodium falciparum 3D7 (PF3D7_0213400) (UniProt Q7YTF7); assay: inhibition of Plasmodium PK7 catalytic activity – biochemical, TCAMS antimalarial set, Kinase-Glo luminescence (AID 1159587); conditions: recombinant PfPK7, Kinase-Glo ATP depletion luminescence
# Chain of Protein kinase 7 (PK7), Plasmodium falciparum 3D7 (PF3D7_0213400) (Q7YTF7 1-343): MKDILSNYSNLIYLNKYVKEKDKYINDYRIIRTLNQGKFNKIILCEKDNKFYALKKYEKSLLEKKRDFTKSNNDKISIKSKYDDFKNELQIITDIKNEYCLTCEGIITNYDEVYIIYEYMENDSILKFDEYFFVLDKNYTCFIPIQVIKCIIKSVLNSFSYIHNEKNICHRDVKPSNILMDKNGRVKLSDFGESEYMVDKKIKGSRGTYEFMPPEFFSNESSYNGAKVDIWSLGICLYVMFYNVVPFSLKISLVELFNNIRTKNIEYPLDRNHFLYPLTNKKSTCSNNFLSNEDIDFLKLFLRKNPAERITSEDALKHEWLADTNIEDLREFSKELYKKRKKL
# [8] = target: Calcium-dependent protein kinase 4 (Plasmodium falciparum (isolate 3D7)) (UniProt Q8IBS5); assay: PfCDPK4 kinase inhibitors, biochemical, TCAMS library (AID 1159588; cut-off not given, nearly all actives have IC50 up to about 0.91 µM); conditions: recombinant PfCDPK4, Kinase-Glo ATP depletion luminescence
# Chain of Calcium-dependent protein kinase 4 (Plasmodium falciparum (isolate 3D7)) (Q8IBS5 whole entry, looked up): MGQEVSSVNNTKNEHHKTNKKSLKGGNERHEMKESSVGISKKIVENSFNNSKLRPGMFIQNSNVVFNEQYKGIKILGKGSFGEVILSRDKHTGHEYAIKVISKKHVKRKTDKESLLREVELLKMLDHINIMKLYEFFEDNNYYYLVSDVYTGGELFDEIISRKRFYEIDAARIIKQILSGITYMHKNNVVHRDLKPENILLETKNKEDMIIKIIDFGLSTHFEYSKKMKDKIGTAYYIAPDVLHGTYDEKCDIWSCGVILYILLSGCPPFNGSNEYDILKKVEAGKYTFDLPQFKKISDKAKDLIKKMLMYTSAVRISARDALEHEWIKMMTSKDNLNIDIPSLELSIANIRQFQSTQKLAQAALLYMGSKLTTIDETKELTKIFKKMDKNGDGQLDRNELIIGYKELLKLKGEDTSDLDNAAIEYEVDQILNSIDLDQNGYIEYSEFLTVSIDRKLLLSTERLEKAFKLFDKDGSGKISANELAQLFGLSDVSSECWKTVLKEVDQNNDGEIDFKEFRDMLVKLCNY
Structure (SMILES),growth inhibition [1],inhibition [2],inhibition [3],growth inhibition [4],outcome [5],outcome [6],outcome [7],outcome [8]
CCc1cccc(C)c1-n1nc(-c2cc(C(C)(C)C)oc2C)cc1N,95% (active),4% (inactive),5% (inactive),95% (active),inactive,inactive,inactive,inactive
CCc1cn(CCCOC)c2ccc(C(=O)N[C@@H](Cc3ccccc3)[C@H](O)CNCc3cccc(C(F)(F)F)c3)cc12,78% (active),8% (inactive),-4% (inactive),93% (active),inactive,inactive,inactive,inactive
CCc1c[nH]c2c(N3CCCS3(=O)=O)cc(C(=O)N[C@@H](Cc3ccccc3)[C@H](O)CNC(C)(C)CCCC(C)C)cc12,98% (active),13% (inactive),-2% (inactive),96% (active),inactive,inactive,inactive,inactive
Nc1nc(N)c2c(ccc3nn(C4CCCC4)cc32)n1,3% (inactive),44% (inactive),-1% (inactive),97% (active),inactive,inactive,inactive,inactive
CC(C)n1nc(C(=O)N2CCN(c3ccccc3)CC2)c2ccccc2c1=O,3% (inactive),34% (inactive),0% (inactive),96% (active),inactive,inactive,inactive,inactive
O=C(NCc1cccc(F)c1)Nc1cccc(-c2ccc(-c3nc4ccc(F)cc4[nH]3)cc2)c1,0% (inactive),46% (inactive),-3% (inactive),84% (active),inactive,inactive,inactive,inactive
COc1ccc2nccc([C@@H](O)CN3CCC(NCc4nc5cc(F)ccc5o4)CC3)c2c1,12% (inactive),14% (inactive),-8% (inactive),102% (active),inactive,inactive,inactive,inactive
O=c1ccc(CNc2nc(NCCc3ccccc3)nc3cc(Cl)ccc23)c[nH]1,78% (active),21% (inactive),3% (inactive),95% (active),inactive,inactive,inactive,inactive
Oc1ccc(CCNc2nc(NCc3ccccc3-c3ccc(C(F)(F)F)cc3)nc(N3CCNCC3)n2)cc1,53% (active),17% (inactive),8% (inactive),97% (active),inactive,inactive,inactive,inactive
Cc1ccc2nc(/N=C(\N)NC(=O)NC3CCCCC3)nc(C)c2c1,94% (active),8% (inactive),0% (inactive),99% (active),inactive,inactive,inactive,inactive
c1cc(-c2ccc(CNCCCN3CCOCC3)cc2)cc(-c2nc3ccccc3[nH]2)c1,-1% (inactive),26% (inactive),-2% (inactive),100% (active),inactive,inactive,inactive,inactive
CCN(CC)CCn1c2ccccc2c2ccc(C(=O)Nc3ccc4sc(C)nc4c3)cc21,26% (inactive),97% (active),-5% (inactive),84% (active),inactive,inactive,inactive,inactive
CC(C)CNC(=O)c1cncc(-c2ccc(CN3CCC(N4CCCC4)CC3)cc2)c1,42% (inactive),25% (inactive),2% (inactive),100% (active),inactive,inactive,inactive,inactive
CCCCCCCCc1c(C)[nH]c(C)c(C#N)c1=O,96% (active),0% (inactive),4% (inactive),97% (active),inactive,inactive,inactive,inactive
CC(C)(C)c1cc(C(=O)N2CCC(c3ccccn3)CC2)n(Cc2ccccc2)n1,90% (active),3% (inactive),-3% (inactive),96% (active),inactive,inactive,inactive,inactive
COc1cccc2cc(C(=O)N[C@@H](CC(C)C)C(=O)Nc3cc(F)ccc3Br)oc12,45% (inactive),7% (inactive),-1% (inactive),87% (active),inactive,inactive,inactive,inactive
Cc1[nH]c2ccc(C#N)cc2c(=O)c1Br,61% (active),2% (inactive),-1% (inactive),91% (active),inactive,inactive,inactive,inactive
CC(Sc1n[nH]c(-c2cccs2)n1)C(=O)c1c[nH]c2ccccc12 (stereo not given),58% (active),-8% (inactive),6% (inactive),94% (active),inactive,inactive,inactive,inactive
CCN(CCCN1CCCCC1)c1cc(C)nc(Nc2cc(Cl)ccc2C)n1,37% (inactive),36% (inactive),-1% (inactive),99% (active),inactive,inactive,inactive,inactive
Cc1cc(C2CCN(CCCCNC(=O)c3ccc(NC(=O)c4ccc(Cl)cc4)cc3)CC2)c(C)cc1OCCN(C)C,77% (active),18% (inactive),-1% (inactive),100% (active),inactive,inactive,inactive,inactive

Structure (SMILES),growth inhibition [1],inhibition [2],inhibition [3],growth inhibition [4],outcome [5],outcome [6],outcome [7],outcome [8]
CC1(C)N=C(N)N=C(N)N1OCCCc1ccccc1,94% (active),64% (active),1% (inactive),96% (active),inactive,inactive,inactive,inactive
c1ccc(CN2CCC(NCc3ccccc3-c3cccc(CNC4CCCC4)c3)CC2)cc1,59% (active),35% (inactive),6% (inactive),101% (active),inactive,inactive,inactive,inactive
Cc1ccc(NC(=O)C2CCC2)cc1-c1ccc(C(=O)NCC2CC2)cc1,3% (inactive),13% (inactive),3% (inactive),98% (active),inactive,inactive,inactive,inactive
COc1ccc(-c2cnc(N)c(-c3ccc(C(N)=O)cc3)c2)cc1OC,98% (active),11% (inactive),4% (inactive),96% (active),inactive,inactive,inactive,inactive
CC(CCCCOCCc1ccccc1)NCC(O)c1cc(Cl)c(N)c(Cl)c1 (stereo not given),95% (active),-5% (inactive),-1% (inactive),96% (active),inactive,inactive,inactive,inactive
OCC1CCN(Cc2cccc(-c3ccc(-c4nc5ccc(C(F)(F)F)cc5[nH]4)s3)c2)CC1,90% (active),-6% (inactive),-9% (inactive),99% (active),inactive,inactive,inactive,inactive
CCCCCN=C(N)c1ccc(OCCCCCOc2ccc(C(N)=NCCCCC)cc2)cc1,98% (active),3% (inactive),6% (inactive),99% (active),inactive,inactive,inactive,inactive
Clc1cc(Cl)c2c(c1)C(NCCCNc1nc3ccccc3[nH]1)CCO2 (stereo not given),31% (inactive),28% (inactive),-4% (inactive),101% (active),inactive,inactive,inactive,inactive
O=C(C=Cc1ccc(Cl)c(Cl)c1)NCCCCCN1CCCC(CCCNC(=O)[C@@H]2C[C@H]2c2ccccc2)C1 (stereo not given in full),5% (inactive),48% (inactive),-1% (inactive),85% (active),inactive,inactive,inactive,inactive
Cn1nc(-c2ccc(S(=O)(=O)N3CCC(CCN4CCC(c5c[nH]c6ccccc56)CC4)CC3)s2)cc1C(F)(F)F,22% (inactive),40% (inactive),4% (inactive),94% (active),inactive,inactive,inactive,inactive
CC(=O)N[C@H](C(=O)Nc1ccc(-c2cccc(-c3nc4c(C)cccc4[nH]3)c2)cc1)C(C)C,10% (inactive),9% (inactive),2% (inactive),89% (active),inactive,inactive,inactive,inactive
CCOc1ccc(-c2nonc2NC(=O)c2ccccc2OC)cc1OCC,99% (active),24% (inactive),-3% (inactive),100% (active),inactive,inactive,inactive,inactive
CN1CCN(c2cc(NC(=O)Nc3ccc(-c4ccncc4)c(Cl)c3)ccc2Br)CC1,99% (active),23% (inactive),2% (inactive),101% (active),inactive,inactive,inactive,inactive
Cc1ccc(NC(=O)NC2CCN(CCC(NC(=O)Cc3ccccc3)c3ccc(Cl)c(Cl)c3)CC2)cc1 (stereo not given),2% (inactive),16% (inactive),-1% (inactive),100% (active),inactive,inactive,inactive,inactive
Nc1c2c(nc3ccc(NC(=O)CCCCCCc4ccccc4)cc13)CCCC2,90% (active),100% (active),4% (inactive),100% (active),inactive,inactive,inactive,inactive
CN(C)CCCNCc1ccc(-c2ccc(C(F)(F)F)cc2)cc1,35% (inactive),30% (inactive),-4% (inactive),96% (active),inactive,inactive,inactive,inactive
CN1CCN(Cc2ccc(-c3ccc4ncnc(Nc5ccc(OCc6ccccc6)cc5)c4c3)o2)CC1,90% (active),9% (inactive),2% (inactive),97% (active),inactive,inactive,inactive,inactive
COCCNCc1cccc(-c2ccc(CNC3CCN(Cc4ccccc4)CC3)cc2)c1,97% (active),34% (inactive),-7% (inactive),100% (active),inactive,inactive,inactive,inactive
CC1(C)N=C(N)N=C(N)N1OCCCc1cccc(C(F)(F)F)c1,95% (active),62% (active),-3% (inactive),95% (active),inactive,inactive,inactive,inactive
CC(=O)Nc1ccc(OCCCCN(Cc2ccccc2C(F)(F)F)c2ccc(C#N)c(C(F)(F)F)c2)cc1,47% (inactive),-3% (inactive),1% (inactive),80% (active),inactive,inactive,inactive,inactive
